± gives the standard deviation.
What was measured:
Assay in all cases: peptide microarray binding signal (635 nm), min-max normalized on array (fraction of array maximum); higher = stronger binding
Details in all cases: peptide region: H3 11-23
[1] = biological target: T1, HaloTag-ATRX ADD domain (163-292)
T1 chain: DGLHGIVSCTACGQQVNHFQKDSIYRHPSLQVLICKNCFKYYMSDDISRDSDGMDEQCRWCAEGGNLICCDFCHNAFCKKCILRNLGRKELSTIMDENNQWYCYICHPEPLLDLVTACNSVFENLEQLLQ
Method in brief: (§1)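 Binding signal is the mean intensity of triplicate spots, min-max scaled within each library. Histone 13-mer peptide–cellulose conjugates were spotted in triplicate on nitrocellulose with a Cy3 tracer and blocked overnight at 4°C. Probing lasted 1 h at 4°C, either with biotin-labelled HaloTag reader fusions (10 nM to 1 μM) and streptavidin-Alexa Fluor 647 or with rabbit histone antibodies (1:10,000 to 1:2,000) and anti-rabbit Alexa 647. An Axon GenePix 4000B read signal at 635 nm and misprints at 532 nm.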

[2] = biological target: HaloTag-ING2 PHD (mouse Ing2 200-280)
Method in brief: as §1

[3] = biological target: anti-H3K4me3 antibody ab8580
Method in brief: as §1

[4] = biological target: anti-H3K9me3 antibody ab8898
Method in brief: as §1

[5] = peptide modifications: H3K14me1 H3K18me1, binder concentration: 1:2,000 dilution
[6] = peptide modifications: H3K14me1 H3K18me1, binder concentration: 1:10,000 dilution
[7] = peptide modifications: H3K14me1 H3R17me1, binder concentration: 1:2,000 dilution
[8] = peptide modifications: H3K14me1 H3R17me1, binder concentration: 1:10,000 dilution
[9] = peptide modifications: H3K14me2, binder concentration: 1:2,000 dilution
[10] = peptide modifications: H3K14me2, binder concentration: 1:10,000 dilution
[11] = peptide modifications: H3K14me2 H3K18me1, binder concentration: 1:2,000 dilution
[12] = peptide modifications: H3K14me2 H3K18me1, binder concentration: 1:10,000 dilution
[13] = peptide modifications: H3K14me1 H3R17me2s, binder concentration: 1:2,000 dilution
[14] = peptide modifications: H3K14me1 H3R17me2s, binder concentration: 1:10,000 dilution
[15] = peptide modifications: H3K14me1 H3K18me2, binder concentration: 1:2,000 dilution
[16] = peptide modifications: H3K14me1 H3K18me2, binder concentration: 1:10,000 dilution
[17] = peptide modifications: H3K14me1 H3R17cit, binder concentration: 1:2,000 dilution
[18] = peptide modifications: H3K14me1 H3R17cit, binder concentration: 1:10,000 dilution
[19] = peptide modifications: H3K14me1 H3K18me3, binder concentration: 1:2,000 dilution
[20] = peptide modifications: H3K14me1 H3K18me3, binder concentration: 1:10,000 dilution
[21] = peptide modifications: H3K14me2 H3K18ac, binder concentration: 1:2,000 dilution
[22] = peptide modifications: H3K14me2 H3K18ac, binder concentration: 1:10,000 dilution
[23] = peptide modifications: H3K14me1 H3R17me2a, binder concentration: 1:2,000 dilution
[24] = peptide modifications: H3K14me1 H3R17me2a, binder concentration: 1:10,000 dilution

For TGGKAPRKQLATK [H3 11-23 T G G Kme A P R Kme Q L A T K], the “peptide microarray binding signal” value ([1]; peptide modifications: H3K14me1 H3K18me1, binder concentration: 50 nM) was 0.00561 ± 0.00015, the “peptide microarray binding signal” value ([1]; peptide modifications: H3K14me1 H3K18me1, binder concentration: 500 nM) was 0.00886 ± 0.00086 and the “peptide microarray binding signal” value ([2]; peptide modifications: H3K14me1 H3K18me1, binder concentration: 10 nM) was 0.0118 ± 0.0022. The “peptide microarray binding signal” value ([2]; peptide modifications: H3K14me1 H3K18me1, binder concentration: 100 nM) was 0.0213 ± 0.0055, the “peptide microarray binding signal” value [3, 5] was 0.00619 ± 0.0022 and the “peptide microarray binding signal” value [3, 6] was 0.00611 ± 0.00051. The “peptide microarray binding signal” value [4, 5] was 0.00311 ± 0.00053 and the “peptide microarray binding signal” value [4, 6] was 0.00213 ± 5.2e-05.

In the case of TGGKAPRKQLATK [H3 11-23 T G G Kme A P Rme K Q L A T K], the “peptide microarray binding signal” value ([1]; peptide modifications: H3K14me1 H3R17me1, binder concentration: 50 nM) is reported as 0.0069 ± 0.00032, the “peptide microarray binding signal” value ([1]; peptide modifications: H3K14me1 H3R17me1, binder concentration: 500 nM) is reported as 0.0148 ± 0.001 and the “peptide microarray binding signal” value ([2]; peptide modifications: H3K14me1 H3R17me1, binder concentration: 10 nM) is reported as 0.00674 ± 0.00033. The “peptide microarray binding signal” value ([2]; peptide modifications: H3K14me1 H3R17me1, binder concentration: 100 nM) was 0.0121 ± 0.00053, the “peptide microarray binding signal” value [3, 7] was 0.00587 ± 0.0018 and the “peptide microarray binding signal” value [3, 8] was 0.0114 ± 0.0068. For the same binder, the “peptide microarray binding signal” value [4, 7] was 0.0084 ± 0.0022 and the “peptide microarray binding signal” value [4, 8] was 0.00427 ± 0.0008.

With TGGKAPRKQLATK [H3 11-23 T G G Kme2 A P R K Q L A T K] the “peptide microarray binding signal” value ([1]; peptide modifications: H3K14me2, binder concentration: 50 nM) was 0.00614 ± 7.5e-05, the “peptide microarray binding signal” value ([1]; peptide modifications: H3K14me2, binder concentration: 500 nM) was 0.0148 ± 0.0014 and the “peptide microarray binding signal” value ([2]; peptide modifications: H3K14me2, binder concentration: 10 nM) was 0.00806 ± 0.00059. The “peptide microarray binding signal” value ([2]; peptide modifications: H3K14me2, binder concentration: 100 nM) was 0.00928 ± 0.002, the “peptide microarray binding signal” value [3, 9] was 0.00381 ± 0.00026 and the “peptide microarray binding signal” value [3, 10] was 0.00331 ± 0.00013. The “peptide microarray binding signal” value [4, 9] was 0.00619 ± 0.00091 and the “peptide microarray binding signal” value [4, 10] was 0.00548 ± 0.0005.

In the case of TGGKAPRKQLATK [H3 11-23 T G G Kme2 A P R Kme Q L A T K], the “peptide microarray binding signal” value ([1]; peptide modifications: H3K14me2 H3K18me1, binder concentration: 50 nM) is reported as 0.00752 ± 0.0013, the “peptide microarray binding signal” value ([1]; peptide modifications: H3K14me2 H3K18me1, binder concentration: 500 nM) is reported as 0.0129 ± 0.00084 and the “peptide microarray binding signal” value ([2]; peptide modifications: H3K14me2 H3K18me1, binder concentration: 10 nM) is reported as 0.013 ± 0.0021. For the same binder, the “peptide microarray binding signal” value ([2]; peptide modifications: H3K14me2 H3K18me1, binder concentration: 100 nM) was 0.0405 ± 0.012, the “peptide microarray binding signal” value [3, 11] was 0.0136 ± 0.0009 and the “peptide microarray binding signal” value [3, 12] was 0.00964 ± 0.0012. The “peptide microarray binding signal” value [4, 11] was 0.00565 ± 0.00074 and the “peptide microarray binding signal” value [4, 12] was 0.0045 ± 0.00053.

TGGKAPRKQLATK [H3 11-23 T G G Kme A P Rme2s K Q L A T K] was tested, and the “peptide microarray binding signal” value ([1]; peptide modifications: H3K14me1 H3R17me2s, binder concentration: 50 nM) was 0.00793 ± 0.00067, the “peptide microarray binding signal” value ([1]; peptide modifications: H3K14me1 H3R17me2s, binder concentration: 500 nM) was 0.0311 ± 0.0068 and the “peptide microarray binding signal” value ([2]; peptide modifications: H3K14me1 H3R17me2s, binder concentration: 10 nM) was 0.0249 ± 0.0026. The “peptide microarray binding signal” value ([2]; peptide modifications: H3K14me1 H3R17me2s, binder concentration: 100 nM) was 0.0474 ± 0.0059, the “peptide microarray binding signal” value [3, 13] was 0.00508 ± 0.0026 and the “peptide microarray binding signal” value [3, 14] was 0.0135 ± 0.0052. For the same binder, the “peptide microarray binding signal” value [4, 13] was 0.0103 ± 0.0018 and the “peptide microarray binding signal” value [4, 14] was 0.00709 ± 0.00074.

TGGKAPRKQLATK [H3 11-23 T G G Kme A P R Kme2 Q L A T K] was tested, and the “peptide microarray binding signal” value ([1]; peptide modifications: H3K14me1 H3K18me2, binder concentration: 50 nM) was 0.009 ± 0.00035, the “peptide microarray binding signal” value ([1]; peptide modifications: H3K14me1 H3K18me2, binder concentration: 500 nM) was 0.018 ± 0.00081 and the “peptide microarray binding signal” value ([2]; peptide modifications: H3K14me1 H3K18me2, binder concentration: 10 nM) was 0.00913 ± 0.00044. The “peptide microarray binding signal” value ([2]; peptide modifications: H3K14me1 H3K18me2, binder concentration: 100 nM) was 0.0241 ± 0.008, the “peptide microarray binding signal” value [3, 15] was 0.0068 ± 0.0002 and the “peptide microarray binding signal” value [3, 16] was 0.00588 ± 0.00018. The “peptide microarray binding signal” value [4, 15] was 0.00371 ± 0.00042 and the “peptide microarray binding signal” value [4, 16] was 0.00271 ± 4.1e-05.

With TGGKAPRKQLATK [H3 11-23 T G G Kme A P Rcit K Q L A T K] the “peptide microarray binding signal” value ([1]; peptide modifications: H3K14me1 H3R17cit, binder concentration: 50 nM) was 0.00351 ± 0.00027, the “peptide microarray binding signal” value ([1]; peptide modifications: H3K14me1 H3R17cit, binder concentration: 500 nM) was 0.0134 ± 0.00059 and the “peptide microarray binding signal” value ([2]; peptide modifications: H3K14me1 H3R17cit, binder concentration: 10 nM) was 0.0121 ± 0.0023. The “peptide microarray binding signal” value ([2]; peptide modifications: H3K14me1 H3R17cit, binder concentration: 100 nM) was 0.0268 ± 0.0021, the “peptide microarray binding signal” value [3, 17] was 0.00151 ± 0.00025 and the “peptide microarray binding signal” value [3, 18] was 0.00223 ± 0.00013. The “peptide microarray binding signal” value [4, 17] was 0.00267 ± 0.00024 and the “peptide microarray binding signal” value [4, 18] was 0.00271 ± 0.00023.

With TGGKAPRKQLATK [H3 11-23 T G G Kme A P R Kme3 Q L A T K] the “peptide microarray binding signal” value ([1]; peptide modifications: H3K14me1 H3K18me3, binder concentration: 50 nM) was 0.00705 ± 0.00051, the “peptide microarray binding signal” value ([1]; peptide modifications: H3K14me1 H3K18me3, binder concentration: 500 nM) was 0.0115 ± 0.00073 and the “peptide microarray binding signal” value ([2]; peptide modifications: H3K14me1 H3K18me3, binder concentration: 10 nM) was 0.0113 ± 0.00048. For the same binder, the “peptide microarray binding signal” value ([2]; peptide modifications: H3K14me1 H3K18me3, binder concentration: 100 nM) was 0.0191 ± 0.00089, the “peptide microarray binding signal” value [3, 19] was 0.389 ± 0.079 and the “peptide microarray binding signal” value [3, 20] was 0.473 ± 0.23. The “peptide microarray binding signal” value [4, 19] was 0.0513 ± 0.004 and the “peptide microarray binding signal” value [4, 20] was 0.0139 ± 0.0023.

With TGGKAPRKQLATK [H3 11-23 T G G Kme2 A P R Kac Q L A T K] the “peptide microarray binding signal” value ([1]; peptide modifications: H3K14me2 H3K18ac, binder concentration: 50 nM) was 0.00868 ± 0.00034, the “peptide microarray binding signal” value ([1]; peptide modifications: H3K14me2 H3K18ac, binder concentration: 500 nM) was 0.0165 ± 0.0015 and the “peptide microarray binding signal” value ([2]; peptide modifications: H3K14me2 H3K18ac, binder concentration: 10 nM) was 0.0173 ± 0.003. The “peptide microarray binding signal” value ([2]; peptide modifications: H3K14me2 H3K18ac, binder concentration: 100 nM) was 0.0242 ± 0.0017, the “peptide microarray binding signal” value [3, 21] was 0.0129 ± 0.0016 and the “peptide microarray binding signal” value [3, 22] was 0.0111 ± 0.00098. For the same binder, the “peptide microarray binding signal” value [4, 21] was 0.00806 ± 0.00086 and the “peptide microarray binding signal” value [4, 22] was 0.00496 ± 0.00013.

In the case of TGGKAPRKQLATK [H3 11-23 T G G Kme A P Rme2a K Q L A T K], the “peptide microarray binding signal” value ([1]; peptide modifications: H3K14me1 H3R17me2a, binder concentration: 50 nM) is reported as 0.00643 ± 0.00034, the “peptide microarray binding signal” value ([1]; peptide modifications: H3K14me1 H3R17me2a, binder concentration: 500 nM) is reported as 0.0164 ± 0.0061 and the “peptide microarray binding signal” value ([2]; peptide modifications: H3K14me1 H3R17me2a, binder concentration: 10 nM) is reported as 0.00633 ± 0.00014. The “peptide microarray binding signal” value ([2]; peptide modifications: H3K14me1 H3R17me2a, binder concentration: 100 nM) was 0.0122 ± 0.0012, the “peptide microarray binding signal” value [3, 23] was 0.00328 ± 0.0014 and the “peptide microarray binding signal” value [3, 24] was 0.00896 ± 0.0044. For the same binder, the “peptide microarray binding signal” value [4, 23] was 0.00393 ± 0.00055 and the “peptide microarray binding signal” value [4, 24] was 0.00398 ± 0.00069.
